Laboratory results taken from PubChem BioAssay AID1159580 (chemical genetic matrix, 2015).
Out of some 5,500 compounds screened, about 2,000 (36%) were called active. Not shown: some 18% with an inconclusive outcome. Cut-off read from the data, not from the text of the source: active = normalized growth mostly below about 0.91 (no sharp cut-off); inconclusive = no clear call, values can overlap the other calls; inactive = mostly above about 0.92. This is one part of the list.

Assay: chemical genetic growth profiling, strain panel (AID 1159580);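 note: tested at 20 µM; growth read once vehicle control cultures reached saturation at 30 °C; 1 = growth at the plate median or of vehicle wells; lower values mean less growth of the strain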
Conditions: growth OD

Measured: normalized growth

C/C=C(\C)C(=O)O[C@H]1C[C@@H](OC(C)=O)[C@@]2(C(=O)OC)CO[C@@H]3C2[C@]12CO[C@](O)(C(=O)OC)[C@H]2[C@](C)(C12O[C@@]1(C)[C@H]1C[C@@H]2OC2OC=C[C@@]21O)[C@@H]3O (some centres not stated)
inactive: S. cerevisiae deletion strains, locus YJR075W, strain HOC1, hits give low values 0.998 | S. cerevisiae deletion strains, locus YKL009W, strain mrt4, hits give low values 0.996 | S. cerevisiae deletion strains, locus YKL068W, hits give low values 0.987 | S. cerevisiae deletion strains, locus YKL085W, strain MDH1 (second series), hits give low values 0.998 | S. cerevisiae deletion strains, locus YKL085W, strain MDH1, hits give low values 0.998 | S. cerevisiae deletion strains, locus YKL160W, strain elf1, hits give low values 0.954 | S. cerevisiae deletion strains, locus YKL190W, strain CNB1, hits give low values 0.997 | S. cerevisiae deletion strains, locus YKR001C, strain vps1, hits give low values 0.988 | S. cerevisiae deletion strains, locus YKR026C, strain gcn3, hits give low values 0.992 | S. cerevisiae deletion strains, locus YKR091W, strain srl3, hits give low values 0.964 | S. cerevisiae deletion strains, locus YLL001W, strain dnm1, hits give low values 0.965 | S. cerevisiae deletion strains, locus YLL026W, hits give low values 0.978 | S. cerevisiae deletion strains, locus YLL041C, strain sdh2, hits give low values 0.975 | S. cerevisiae deletion strains, locus YLR027C, strain aat2, hits give low values 0.991 | S. cerevisiae deletion strains, locus YLR039C, strain RIC1, hits give low values 1.04 | S. cerevisiae deletion strains, locus YLR058C, strain SHM2, hits give low values 0.982 | S. cerevisiae deletion strains, locus YLR102C, strain apc9, hits give low values 0.979 | S. cerevisiae deletion strains, locus YLR113W, strain HOG1, hits give low values 1.02 | S. cerevisiae deletion strains, locus YLR221C, strain rsa3, hits give low values 0.999 | S. cerevisiae deletion strains, locus YLR258W, strain gsy2, hits give low values 0.969 | S. cerevisiae deletion strains, locus YLR262C, strain YPT6 (second series), hits give low values 0.968 | S. cerevisiae deletion strains, locus YLR262C, strain YPT6, hits give low values 1.03 | S. cerevisiae deletion strains, locus YLR268W, strain sec22, hits give low values 0.913 | S. cerevisiae deletion strains, locus YLR320W, strain mms22, hits give low values 0.992 | S. cerevisiae deletion strains, locus YLR330W, strain CHS5, hits give low values 0.996 | S. cerevisiae deletion strains, locus YLR342W, strain FKS1 (second series), hits give low values 1.05 | S. cerevisiae deletion strains, locus YLR342W, strain FKS1, hits give low values 0.983 | S. cerevisiae deletion strains, locus YLR357W, strain rsc2, hits give low values 0.978 | S. cerevisiae deletion strains, locus YLR370C, strain arc18, hits give low values 0.987 | S. cerevisiae deletion strains, locus YLR371W, strain rom2, hits give low values 0.971 | S. cerevisiae deletion strains, locus YLR384C, strain iki3, hits give low values 0.976 | S. cerevisiae deletion strains, locus YLR418C, strain cdc73, hits give low values 1 | S. cerevisiae deletion strains, locus YML016C, strain PPZ1, hits give low values 0.985 | S. cerevisiae deletion strains, locus YML032C, strain rad52, hits give low values 0.957 | S. cerevisiae deletion strains, locus YML120C, strain ndi1, hits give low values 0.979 | S. cerevisiae deletion strains, locus YML124C, strain tub3, hits give low values 0.99 | S. cerevisiae deletion strains, locus YMR058W, strain fet3, hits give low values 0.973 | S. cerevisiae deletion strains, locus YMR078C, strain ctf18, hits give low values 0.963 | S. cerevisiae deletion strains, locus YMR125W, strain sto1, hits give low values 0.958 | S. cerevisiae deletion strains, locus YMR129W, hits give low values 0.991 | S. cerevisiae deletion strains, locus YMR205C, strain PFK2, hits give low values 0.984 | S. cerevisiae deletion strains, locus YMR223W, strain ubp8, hits give low values 0.998 | S. cerevisiae deletion strains, locus YMR231W, strain pep5, hits give low values 0.968 | S. cerevisiae deletion strains, locus YMR263W, strain SAP30, hits give low values 0.987 | S. cerevisiae deletion strains, locus YMR307W, strain GAS1, hits give low values 0.987 | S. cerevisiae deletion strains, locus YNL067W, strain RPL9B, hits give low values 0.979 | S. cerevisiae deletion strains, locus YNL071W, strain lat1, hits give low values 0.983 | S. cerevisiae deletion strains, locus YNL128W, strain TEP1, hits give low values 0.993 | S. cerevisiae deletion strains, locus YNL153C, strain GIM3, hits give low values 0.988 | S. cerevisiae deletion strains, locus YNL183C, strain NPR1, hits give low values 0.972 | S. cerevisiae deletion strains, locus YNL209W, strain ssb2, hits give low values 0.989 | S. cerevisiae deletion strains, locus YNL233W, strain BNI4, hits give low values 0.98 | S. cerevisiae deletion strains, locus YNL248C, strain rpa49, hits give low values 0.967 | S. cerevisiae deletion strains, locus YNL250W, strain rad50, hits give low values 0.981 | S. cerevisiae deletion strains, locus YNL271C, strain bni1, hits give low values 0.97 | S. cerevisiae deletion strains, locus YNL298W, strain CLA4, hits give low values 0.968 | S. cerevisiae deletion strains, locus YNL307C, strain MCK1, hits give low values 0.983 | S. cerevisiae deletion strains, locus YNL322C, strain KRE1 (second series), hits give low values 0.977 | S. cerevisiae deletion strains, locus YNL322C, strain KRE1, hits give low values 0.995 | S. cerevisiae deletion strains, locus YNR049C, strain mso1, hits give low values 0.976 | S. cerevisiae deletion strains, locus YNR052C, strain pop2, hits give low values 0.973 | S. cerevisiae deletion strains, locus YOL006C, strain TOP1, hits give low values 0.926 | S. cerevisiae deletion strains, locus YOL012C, strain htz1 0.809 | S. cerevisiae deletion strains, locus YOL147C, strain pex11, hits give low values 0.981 | S. cerevisiae deletion strains, locus YOR001W, strain rrp6, hits give low values 0.995 | S. cerevisiae deletion strains, locus YOR061W, strain CKA2, hits give low values 0.989 | S. cerevisiae deletion strains, locus YOR069W, strain VPS5, hits give low values 0.982 | S. cerevisiae deletion strains, locus YOR070C, strain gyp1, hits give low values 1 | S. cerevisiae deletion strains, locus YOR080W, strain dia2, hits give low values 0.991 | S. cerevisiae deletion strains, locus YOR083W, strain WHI5, hits give low values 0.968 | S. cerevisiae deletion strains, locus YOR106W, strain vam3, hits give low values 0.938 | S. cerevisiae deletion strains, locus YOR136W, strain idh2, hits give low values 0.974 | S. cerevisiae deletion strains, locus YOR144C, strain elg1, hits give low values 0.973 | S. cerevisiae deletion strains, locus YOR184W, strain ser1, hits give low values 0.967 | S. cerevisiae deletion strains, locus YOR231W, strain MKK1, hits give low values 0.989 | S. cerevisiae deletion strains, locus YOR265W, strain rbl2, hits give low values 0.984 | S. cerevisiae deletion strains, locus YOR270C, strain vph1, hits give low values 0.93 | S. cerevisiae deletion strains, locus YOR290C, strain snf2, hits give low values 0.946 | S. cerevisiae deletion strains, locus YOR316C, strain cot1, hits give low values 0.977 | S. cerevisiae deletion strains, locus YPL051W, strain arl3, hits give low values 0.98 | S. cerevisiae deletion strains, locus YPL055C, strain LGE1, hits give low values 1.01 | S. cerevisiae deletion strains, locus YPL078C, strain atp4, hits give low values 0.942 | S. cerevisiae deletion strains, locus YPL106C, strain sse1, hits give low values 1 | S. cerevisiae deletion strains, locus YPL240C, strain hsp82, hits give low values 0.985 | S. cerevisiae deletion strains, locus YPL241C, strain CIN2, hits give low values 1 | S. cerevisiae deletion strains, locus YPL256C, strain CLN2, hits give low values 0.971 | S. cerevisiae deletion strains, locus YPR119W, strain clb2, hits give low values 0.991 | S. cerevisiae deletion strains, locus YPR141C, strain kar3, hits give low values 0.977 | S. cerevisiae deletion strains, locus YPR163C, strain tif3, hits give low values 0.97 | S. cerevisiae deletion strains, locus YPR167C, strain met16, hits give low values 0.978 | S. cerevisiae deletion strains, strain wtn01, hits give low values 0.948 | S. cerevisiae strains, strain wild type, hits give low values 0.994
